From PubChem BioAssay (Tox21)
“And” between values parts separate entries of the source, which are not always exact repeats. Equal entries are not always repeated. Inconclusive results are not listed. A structure can be active in one record and inactive in another. The source made the active and inactive calls. Unless noted, the call rests on the fitted dose curve; in most records, active means well fitted curve in the direction sought with a large enough effect in the repeat runs; inconclusive means weak or mixed curves; inactive means no such curve, though single readings can be large; an effect the other way counts as inactive or inconclusive.

Key:
[1] = qHTS assay for small molecule agonists of the p53 signaling pathway (AID 651631; calls by dose curve; further: nearly all actives have a fitted effect of over 15% in size)
Outline: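 HCT-116 cells carrying a beta-lactamase reporter under p53 response elements were dosed with compound for 16 h at 37 °C. LiveBLAzer B/G FRET substrate was then added for 2 h at room temperature, and fluorescence intensity was read to detect pathway agonism.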

[2] = qHTS assay for small molecules that induce genotoxicity in human embryonic kidney cells expressing luciferase-tagged ATAD5 (AID 651632); further: nearly all actives have a fitted effect of over 15% in size
Outline: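 Reporter cells (HEK293T) express luciferase-tagged ATAD5, a protein that accumulates after DNA damage. Treat 16 hr at 37C/5% CO2, add Amplite, wait 30 min at RT, and read luminescence.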

[3] = qHTS assay for small molecule agonists of the p53 signaling pathway - cell viability (AID 651633; calls by dose curve;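 further: p53RE-bla HCT reporter cells with a stable beta-lactamase p53 reporter; series mostly up to about 83 µM; nearly all actives have a fitted effect of over 30% in size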)
Outline: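 p53RE-bla cells, seeded at 4,000 per well and rested 5 h at 37 C/5% CO2, received compounds in DMSO for 16 h at 37 C. CellTiter-Glo was then added, and luminescence was read after 30 min at room temperature to gauge cytotoxicity.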

[4] = qHTS assay for small molecules that induce genotoxicity in human embryonic kidney cells expressing luciferase-tagged ATAD5 - cell viability (AID 651634; calls by dose curve; further: nearly all actives have a fitted effect of over 25% in size)
Outline: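 Seeding of 2,000 HEK293T ATAD5-luciferase cells per well preceded pin-tool compound transfer. Plates sat 15.5 hr at 37C under 5% CO2, then fluorescence was read after 30 min with CellTiter-Fluor.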

[5] = qHTS assay for small molecule disruptors of the mitochondrial membrane potential - cell viability (AID 720634; calls by dose curve;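 further: human HepG2 liver cancer cells; series mostly up to about 83 µM; nearly all actives have a fitted effect of over 20% in size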)
Outline: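 Measuring cytotoxicity alongside mitochondrial potential, the screen quantified ATP by luminescence in HepG2 cells after 1 hr compound incubation and a 30 min room-temperature CellTiter-Glo step.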

[6] = qHTS assay for small molecule disruptors of the mitochondrial membrane potential (AID 720635); further: potency means the concentration at half of the fitted maximal effect
Outline: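 HepG2 cells (2,000/well) attached overnight at 37C, then took compound for 1 hr at 37C, 5% CO2. Mito-MPS dye was added for 30 min; fluorescence was read at 490/535 nm (monomers) and 540/590 nm (aggregates).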

[7] = qHTS assay to test for compound auto fluorescence at 535 nm (green) in HepG2 cells (AID 720675)
[8] = qHTS assay to test for compound auto fluorescence at 460 nm (blue) in HEK293 cells (AID 720678)
Outline: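 Intrinsic compound fluorescence is recorded in live HEK293 cultures after overnight incubation at 37C, 5% CO2, using excitation 405 nm and emission 460 nm. Values are referenced to triamterene.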

[9] = qHTS assay to test for compound auto fluorescence at 590 nm (red) in HEK293 cells (AID 720679)
Outline: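 Red autofluorescence, HEK293 cells: 2,000 cells/well; attach 4-5 hr 37C; add 23 nL cpd or DMSO; incubate o/n 37C 5% CO2; read Ex540/Em590; Rose Bengal sodium reference.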

[10] = qHTS assay to test for compound auto fluorescence at 535 nm (green) in HEK293 cells (AID 720680)
[11] = qHTS assay to test for compound auto fluorescence at 460 nm (blue) in HEK293 cell free culture (AID 720681)
Outline: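 Test compounds were pinned into cell-free culture medium (DMEM with 10% FBS) and fluorescence was read directly at Ex/Em 405/460 nm. Signals were expressed as fluorescence equivalents of triamterene, with DMSO vehicle as control.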

[12] = qHTS assay to test for compound auto fluorescence at 535 nm (green) in HEK293 cell free culture (AID 720682)
Outline: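 Green-label autofluorescence (485 nm excitation, 535 nm emission) measured on compound added to cell-free culture medium (DMEM, 10% FBS). Output is expressed relative to fluorescein.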

[13] = qHTS assay to test for compound auto fluorescence at 590 nm (red) in HEK293 cell free culture (AID 720683)
Outline: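 Tox21 10K library compounds were pinned into cell-free DMEM with 10% FBS and fluorescence was read at excitation 540 nm. Activity is expressed as Rose Bengal sodium equivalency.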

[14] = qHTS assay to test for compound auto fluorescence at 590 nm (red) in HepG2 cell free culture (AID 720684)
Outline: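 Red fluorescence (540 nm excitation, 590 nm emission) was measured after compound transfer into cell-free MEM supplemented with 10% FBS. Values are equivalencies against Rose Bengal sodium.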

[15] = qHTS assay to test for compound auto fluorescence at 460 nm (blue) in HepG2 cell free culture (AID 720685)
Outline: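 Compound (23 nL) or DMSO pinned into cell-free MEM with 10% FBS; blue fluorescence read at 405/460 nm excitation/emission, expressed as auto-fluorescence equivalency to triamterene.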

[16] = qHTS assay to test for compound auto fluorescence at 535 nm (green) in HepG2 cell free culture (AID 720686)
[17] = target: Glucocorticoid receptor (Homo sapiens) (UniProt P04150); experiment: qHTS assay to identify small molecule agonists of the glucocorticoid receptor (GR) signaling pathway (AID 720691; active means well fitted activation curve with a large enough effect in the signal ratio in the repeat runs, not every such curve was filed as active; the % refers to the signal ratio)
Sequence of Glucocorticoid receptor (Homo sapiens) (P04150 whole entry, looked up): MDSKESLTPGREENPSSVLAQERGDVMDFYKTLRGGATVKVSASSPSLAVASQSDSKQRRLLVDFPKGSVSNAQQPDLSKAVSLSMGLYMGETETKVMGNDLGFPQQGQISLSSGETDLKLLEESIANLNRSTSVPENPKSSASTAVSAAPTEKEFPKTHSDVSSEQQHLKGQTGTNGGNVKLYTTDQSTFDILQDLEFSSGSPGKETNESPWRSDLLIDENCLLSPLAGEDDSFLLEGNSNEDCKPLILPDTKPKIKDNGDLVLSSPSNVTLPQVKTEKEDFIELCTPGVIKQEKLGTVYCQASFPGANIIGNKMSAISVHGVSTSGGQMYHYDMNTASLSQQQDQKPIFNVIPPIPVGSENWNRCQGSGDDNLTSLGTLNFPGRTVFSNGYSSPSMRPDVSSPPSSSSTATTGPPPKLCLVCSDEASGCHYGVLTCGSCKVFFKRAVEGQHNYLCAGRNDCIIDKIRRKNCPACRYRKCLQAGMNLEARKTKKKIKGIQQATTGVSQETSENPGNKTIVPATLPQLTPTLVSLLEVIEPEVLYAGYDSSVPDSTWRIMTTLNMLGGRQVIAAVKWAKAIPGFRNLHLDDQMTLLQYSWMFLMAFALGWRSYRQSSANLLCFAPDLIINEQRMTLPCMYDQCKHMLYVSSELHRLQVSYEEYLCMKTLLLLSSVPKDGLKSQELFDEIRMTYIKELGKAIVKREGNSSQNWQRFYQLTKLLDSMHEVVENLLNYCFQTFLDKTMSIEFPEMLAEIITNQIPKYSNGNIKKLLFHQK
Outline: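 Reporter read-out: fluorescence intensity following 2 h room-temperature LiveBLAzer B/G FRET substrate loading. Prior step: GR-bla HeLa cells held 4 h, then treated 18 h at 37 C.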

[18] = target: Glucocorticoid receptor (Homo sapiens) (UniProt P04150); experiment: qHTS assay to identify small molecule antagonists of the glucocorticoid receptor (GR) signaling pathway (AID 720692; active means well fitted inhibition curve with a large enough effect in the signal ratio in the repeat runs, not every such curve was filed as active; the % refers to the signal ratio)
Outline: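 Dexamethasone (5 nM final) stimulated a stably integrated GRE-beta-lactamase reporter in HeLa cells during 18 h co-incubation with compounds; signal was quantified as fluorescence intensity of B/G FRET substrate after 2 h.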

[19] = qHTS assay to test for compound auto fluorescence at 590 nm (red) in HepG2 cells (AID 720674)
Outline: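 Rose Bengal sodium served as the red fluorophore standard. HepG2 monolayers (overnight attachment, MEM with 10% FBS) were exposed to test compounds for 1 hr at 37 C and read at Ex 540/Em 590 nm.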

[20] = qHTS assay to test for compound auto fluorescence at 460 nm (blue) in HepG2 cells (AID 720687)
Outline: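 Cells (2,000/well in MEM with 10% FBS) attached overnight at 37 C, then were exposed to compound or DMSO for 1 hr at 37 C, 5% CO2. Fluorescence read at Ex/Em 405/460 nm, expressed as triamterene-equivalent signal.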

Measured: Potency

Oc1cc(Cl)ccc1Cl
active: [6] 28.1 µM and 27.3 µM
not listed: [19] | [20]
inactive: all other assays above

CCN(CC)C(=O)/C(Cl)=C(\C)OP(=O)(OC)OC
not listed: [19] | [20]
inactive: all other assays above

O=P(O)(O)CCCl
not listed: [7] | [17] | [18] | [19] | [20]
inactive: all other assays above

Cc1ccccc1[N+](=O)[O-]
not listed: [20]
inactive: all other assays above

Nc1ccc(Cl)c(Cl)c1
not listed: [17] | [18]
inactive: all other assays above

c1ccc(N=Nc2ccccc2)cc1
not listed: [7] | [20]
inactive: all other assays above

COC(=O)c1sccc1S(=O)(=O)NC(=O)Nc1nc(C)nc(OC)n1
not listed: [7] | [20]
inactive: all other assays above

COP(=S)(OC)Oc1cc(Cl)c(Cl)cc1Cl
active: [6] 11.9 µM and 29.8 µM and 7.64 µM
inactive: all other assays above

COc1ccc(C(CN(C)C)C2(O)CCCCC2)cc1 (configuration not stated)
not listed: [17] | [18] | [19]
inactive: all other assays above

NNC(=S)NN
not listed: [7] | [17] | [18]
inactive: all other assays above

O=Cc1ccco1
not listed: [17] | [18]
inactive: all other assays above

COP(=O)(OC)OC
not listed: [7] | [20]
inactive: all other assays above

NNC(N)=S
63.5 µM (active) and inactive: [6]
inactive: all other assays above

C=CCN(CC=C)C(=O)C(Cl)Cl
not listed: [7]
inactive: all other assays above

c1nc[nH]n1
not listed: [19]
inactive: all other assays above
